# In PubChem BioAssay (NCI):
# This is part of a sample that, as a whole, favours compounds with a hit. Of some 79,000 tested, about 15% had one in any assay. Values without a mark were called inactive. The source made the active and inactive calls. Cut-off read from the data, not from the text of the source: active = growth inhibition above about 70%; inactive = the rest.
# Tests used:
# [1] = NCI Yeast Anticancer Drug Screen. Data for the rad52 strain (AID 147);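 note: 0% = growth of vehicle-treated control cultures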; conditions: S. cerevisiae rad52 mutant growth inhibition, stronger effect = higher value
# How it was run: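 Genetically altered yeast (DNA damage repair defect) treated with compound; inhibition calculated relative to vehicle.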
# [2] = NCI Yeast Anticancer Drug Screen. Data for the wt1 strain (AID 149);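 note: 0% = growth of vehicle-treated wt1 cultures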; conditions: S. cerevisiae wt1 strain (SPY 50644) growth inhibition, stronger effect = higher value
# How it was run: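 Measured: growth of wt1 yeast under compound versus vehicle treatment, reported as inhibition.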
# [3] = NCI Yeast Anticancer Drug Screen. Data for the rad50EPP+ strain (AID 151);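 note: 0% = growth of vehicle-treated control cultures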; conditions: S. cerevisiae rad50 mutant strain, stronger effect = higher value
# How it was run: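 Strain rad50EPP+; compound exposure; % growth inhibition vs vehicle.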
# [4] = NCI Yeast Anticancer Drug Screen. Data for the mgt1 strain (AID 153); conditions: S. cerevisiae mgt1 mutant growth inhibition, stronger effect = higher value
# How it was run: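 Read-out: yeast growth inhibition vs vehicle control. Strain mgt1, drawn from a panel altered in DNA damage repair or cell cycle control.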
# [5] = NCI Yeast Anticancer Drug Screen. Data for the rad50 strain (AID 155);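 note: 0% = growth of vehicle-only cultures of the same strain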; conditions: S. cerevisiae rad50 strain growth inhibition, stronger effect = higher value
# How it was run: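 Growth of the mutant yeast was measured after compound exposure and referenced to vehicle-treated cultures.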
# [6] = NCI Yeast Anticancer Drug Screen. Data for the mec2-1 strain (AID 157); conditions: S. cerevisiae mec2-1 strain, stronger effect = higher value
# How it was run: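 Cells of the genetically defined mec2-1 yeast strain are incubated with test compound. Inhibition of growth is calculated against vehicle-treated controls.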
# [7] = NCI Yeast Anticancer Drug Screen. Data for the rad14 strain (AID 159);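 note: 0% = growth of vehicle-treated control cultures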; conditions: S. cerevisiae rad14 strain growth inhibition, stronger effect = higher value
# How it was run: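 Here, inhibition of yeast growth was measured after compound exposure, using a strain with a genetic defect in DNA damage repair and vehicle-treated cultures as the reference.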
# [8] = NCI Yeast Anticancer Drug Screen. Data for the sgs1 mgt1 strain (AID 161);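 note: 0% = growth of cultures given vehicle only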; conditions: S. cerevisiae sgs1 mgt1 strain, stronger effect = higher value
# How it was run: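 Genetically altered yeast, compound exposure, growth inhibition relative to vehicle.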
# [9] = NCI Yeast Anticancer Drug Screen. Data for the CLN2oe strain (AID 163);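 note: 0% = growth of vehicle-only control cultures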; conditions: S. cerevisiae CLN2oe strain, stronger effect = higher value
# How it was run: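 Strain altered in cell-cycle control, incubated with compound; growth compared to solvent-treated controls.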
# [10] = NCI Yeast Anticancer Drug Screen. Data for the cln2 rad14 strain (AID 165);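 note: 0% = growth equal to vehicle treated cultures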; conditions: S. cerevisiae cln2 rad14 strain, stronger effect = higher value
# How it was run: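 The screen exposed genetically defined yeast (cln2 rad14) to test compounds and scored growth inhibition relative to vehicle-treated controls.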
# [11] = NCI Yeast Anticancer Drug Screen. Data for the bub3 strain (AID 167); conditions: S. cerevisiae bub3 mutant strain, stronger effect = higher value
# How it was run: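 Whole-cell yeast assay. The mutant strain was incubated with compounds, and growth inhibition was determined by comparison with vehicle-treated cells.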
# [12] = NCI Yeast Anticancer Drug Screen. Data for the wt2 strain (AID 169);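 note: 0% = growth of vehicle-treated yeast cultures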; conditions: S. cerevisiae wt2 strain growth inhibition, stronger effect = higher value
# How it was run: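 Steps: yeast strain treated with compound; growth recorded; inhibition calculated relative to cultures given vehicle alone.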
# [13] = NCI Yeast Anticancer Drug Screen. Data for the mlh1 strain (AID 171);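 note: 0% = growth of vehicle-treated control cultures of the same strain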; conditions: S. cerevisiae mlh1 strain growth inhibition, stronger effect = higher value
# How it was run: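 Yeast screen: mutant strain plus compound, growth scored against vehicle control wells.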
# [14] = NCI Yeast Anticancer Drug Screen. Data for the sgs1 strain (AID 173);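 note: 0% = growth of vehicle-only control cultures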; conditions: S. cerevisiae sgs1 mutant, stronger effect = higher value
# How it was run: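 Inhibition of yeast growth served as the measure. The mutant strain was treated with each compound, and growth was normalised to cultures receiving vehicle alone.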
# [15] = NCI Yeast Anticancer Drug Screen. Data for the mlh1 rad18 strain (AID 175); conditions: S. cerevisiae mlh1 rad18 strain growth inhibition, stronger effect = higher value
# How it was run: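 Compound-treated yeast growth, normalised to vehicle controls. Strain bears defined DNA repair mutations.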
# [16] = NCI Yeast Anticancer Drug Screen. Data for the rad18 strain (AID 177); conditions: S. cerevisiae rad18 mutant growth inhibition, stronger effect = higher value
# How it was run: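 Inhibition values reflect reduced yeast growth compared with vehicle-treated controls, using a strain engineered with a DNA damage repair defect.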
# [17] = at 5.0 µM (retest, dose inferred, filed as 0.5)
# [18] = at 50.0 µM (retest, dose inferred, filed as 5.0)
structure (smiles),measurement,setting,value
C[S+](C)C1(c2ccccc2)C(=O)c2ccccc2C1=O,growth inhibition,[1]; at 1.2 µM,8%
same,growth inhibition,[1]; at 3.7 µM,11%
same,growth inhibition,[1]; at 11.0 µM,20%
same,growth inhibition,[1]; at 33.0 µM,35%
same,growth inhibition,[1]; at 100.0 µM,73% (active)
same,growth inhibition,[2]; at 1.2 µM,1%
same,growth inhibition,[2]; at 3.7 µM,2%
same,growth inhibition,[2]; at 11.0 µM,1%
same,growth inhibition,[2]; at 33.0 µM,3%
same,growth inhibition,[2]; at 100.0 µM,12%
same,growth inhibition,[3]; at 1.2 µM,1%
same,growth inhibition,[3]; at 3.7 µM,3%
same,growth inhibition,[3]; at 11.0 µM,9%
same,growth inhibition,[3]; at 33.0 µM,36%
same,growth inhibition,[3]; at 100.0 µM,72% (active)
same,growth inhibition,[4]; at 1.2 µM,2%
same,growth inhibition,[4]; at 3.7 µM,1%
same,growth inhibition,[4]; at 11.0 µM,4%
same,growth inhibition,[4]; at 33.0 µM,3%
same,growth inhibition,[4]; at 100.0 µM,36%
same,growth inhibition,[5]; at 1.2 µM,1%
same,growth inhibition,[5]; at 3.7 µM,7%
same,growth inhibition,[5]; [17],7%
same,growth inhibition,[5]; at 11.0 µM,18%
same,growth inhibition,[5]; at 33.0 µM,42%
same,growth inhibition,[5]; [18],76% (active)
same,growth inhibition,[5]; at 50.0 µM,77% (active)
same,growth inhibition,[5]; at 100.0 µM,72% (active)
same,growth inhibition,[6]; at 1.2 µM,3%
same,growth inhibition,[6]; at 3.7 µM,0%
same,growth inhibition,[6]; [17],-9%
same,growth inhibition,[6]; at 11.0 µM,0%
same,growth inhibition,[6]; at 33.0 µM,11%
same,growth inhibition,[6]; [18],1%
same,growth inhibition,[6]; at 50.0 µM,-11.7%
same,growth inhibition,[6]; at 100.0 µM,30%
same,growth inhibition,[7]; at 1.2 µM,1%
same,growth inhibition,[7]; at 3.7 µM,0%
same,growth inhibition,[7]; at 11.0 µM,2%
same,growth inhibition,[7]; at 33.0 µM,6%
same,growth inhibition,[7]; at 100.0 µM,22%
same,growth inhibition,[8]; [17],6%
same,growth inhibition,[8]; [18],6%
same,growth inhibition,[8]; at 50.0 µM,1.35%
same,growth inhibition,[9]; at 1.2 µM,1%
same,growth inhibition,[9]; at 3.7 µM,2%
same,growth inhibition,[9]; at 11.0 µM,8%
same,growth inhibition,[9]; at 33.0 µM,13%
same,growth inhibition,[9]; at 100.0 µM,26%
same,growth inhibition,[10]; [17],6%
same,growth inhibition,[10]; [18],10%
same,growth inhibition,[10]; at 50.0 µM,9.8%
same,growth inhibition,[11]; at 1.2 µM,1%
same,growth inhibition,[11]; at 3.7 µM,2%
same,growth inhibition,[11]; [17],-7%
same,growth inhibition,[11]; at 11.0 µM,2%
same,growth inhibition,[11]; at 33.0 µM,8%
same,growth inhibition,[11]; [18],10%
same,growth inhibition,[11]; at 50.0 µM,35.9%
same,growth inhibition,[11]; at 100.0 µM,30%
same,growth inhibition,[12]; at 1.2 µM,2%
same,growth inhibition,[12]; at 3.7 µM,-1%
same,growth inhibition,[12]; at 11.0 µM,0%
same,growth inhibition,[12]; at 33.0 µM,6%
same,growth inhibition,[12]; at 100.0 µM,32%
same,growth inhibition,[13]; at 1.2 µM,1%
same,growth inhibition,[13]; at 3.7 µM,-1%
same,growth inhibition,[13]; at 11.0 µM,0%
same,growth inhibition,[13]; at 33.0 µM,7%
same,growth inhibition,[13]; at 100.0 µM,30%
same,growth inhibition,[14]; at 1.2 µM,-1%
same,growth inhibition,[14]; at 3.7 µM,-2%
same,growth inhibition,[14]; at 11.0 µM,-1%
same,growth inhibition,[14]; at 33.0 µM,16%
same,growth inhibition,[14]; at 100.0 µM,52%
same,growth inhibition,[15]; [17],10%
same,growth inhibition,[15]; [18],10%
same,growth inhibition,[15]; at 50.0 µM,27.9%
same,growth inhibition,[16]; at 1.2 µM,5%
same,growth inhibition,[16]; at 3.7 µM,9%
same,growth inhibition,[16]; at 11.0 µM,16%
same,growth inhibition,[16]; at 33.0 µM,36%
same,growth inhibition,[16]; at 100.0 µM,54%
O=C(O)c1cccc(-c2c3ccc(=O)cc-3oc3cc(O)ccc23)c1,growth inhibition,[1]; at 1.2 µM,-4%
same,growth inhibition,[1]; at 3.7 µM,26%
same,growth inhibition,[1]; at 11.0 µM,23%
same,growth inhibition,[1]; at 33.0 µM,62%
same,growth inhibition,[1]; at 100.0 µM,85% (active)
same,growth inhibition,[2]; at 1.2 µM,-10%
same,growth inhibition,[2]; at 3.7 µM,-5%
same,growth inhibition,[2]; at 11.0 µM,18%
same,growth inhibition,[2]; at 33.0 µM,77% (active)
same,growth inhibition,[2]; at 100.0 µM,96% (active)
same,growth inhibition,[3]; at 1.2 µM,-10%
same,growth inhibition,[3]; at 3.7 µM,3%
same,growth inhibition,[3]; at 11.0 µM,1%
same,growth inhibition,[3]; at 33.0 µM,-2%
same,growth inhibition,[3]; at 100.0 µM,25%
same,growth inhibition,[4]; at 1.2 µM,21%
same,growth inhibition,[4]; at 3.7 µM,12%
same,growth inhibition,[4]; at 11.0 µM,43%
same,growth inhibition,[4]; at 33.0 µM,80% (active)
same,growth inhibition,[4]; at 100.0 µM,97% (active)
same,growth inhibition,[5]; at 1.2 µM,9%
same,growth inhibition,[5]; at 3.7 µM,13%
same,growth inhibition,[5]; [17],90% (active)
same,growth inhibition,[5]; at 11.0 µM,22%
same,growth inhibition,[5]; at 33.0 µM,65%
same,growth inhibition,[5]; [18],99% (active)
same,growth inhibition,[5]; at 50.0 µM,63.6%
same,growth inhibition,[5]; at 100.0 µM,90% (active)
same,growth inhibition,[6]; at 1.2 µM,14%
same,growth inhibition,[6]; at 3.7 µM,14%
same,growth inhibition,[6]; [17],94% (active)
same,growth inhibition,[6]; at 11.0 µM,36%
same,growth inhibition,[6]; at 33.0 µM,84% (active)
same,growth inhibition,[6]; [18],99% (active)
same,growth inhibition,[6]; at 50.0 µM,23.1%
same,growth inhibition,[6]; at 100.0 µM,96% (active)
same,growth inhibition,[7]; at 1.2 µM,-29%
same,growth inhibition,[7]; at 3.7 µM,-20%
same,growth inhibition,[7]; at 11.0 µM,2%
same,growth inhibition,[7]; at 33.0 µM,71% (active)
same,growth inhibition,[7]; at 100.0 µM,95% (active)
same,growth inhibition,[8]; [17],0%
same,growth inhibition,[8]; [18],39%
same,growth inhibition,[8]; at 50.0 µM,54.2%
same,growth inhibition,[9]; at 1.2 µM,11%
same,growth inhibition,[9]; at 3.7 µM,-13%
same,growth inhibition,[9]; at 11.0 µM,-4%
same,growth inhibition,[9]; at 33.0 µM,61%
same,growth inhibition,[9]; at 100.0 µM,96% (active)
same,growth inhibition,[10]; [17],33%
same,growth inhibition,[10]; [18],69%
same,growth inhibition,[10]; at 50.0 µM,51%
same,growth inhibition,[11]; at 1.2 µM,10%
same,growth inhibition,[11]; at 3.7 µM,29%
same,growth inhibition,[11]; [17],53%
same,growth inhibition,[11]; at 11.0 µM,49%
same,growth inhibition,[11]; at 33.0 µM,79% (active)
same,growth inhibition,[11]; [18],69%
same,growth inhibition,[11]; at 50.0 µM,62.9%
same,growth inhibition,[11]; at 100.0 µM,92% (active)
same,growth inhibition,[12]; at 1.2 µM,-33%
same,growth inhibition,[12]; at 3.7 µM,-31%
same,growth inhibition,[12]; at 11.0 µM,-1%
same,growth inhibition,[12]; at 33.0 µM,76% (active)
same,growth inhibition,[12]; at 100.0 µM,95% (active)
same,growth inhibition,[13]; at 1.2 µM,-23%
same,growth inhibition,[13]; at 3.7 µM,-6%
same,growth inhibition,[13]; at 11.0 µM,39%
same,growth inhibition,[13]; at 33.0 µM,78% (active)
same,growth inhibition,[13]; at 100.0 µM,93% (active)
same,growth inhibition,[14]; at 1.2 µM,16%
same,growth inhibition,[14]; at 3.7 µM,35%
same,growth inhibition,[14]; at 11.0 µM,44%
same,growth inhibition,[14]; at 33.0 µM,83% (active)
same,growth inhibition,[14]; at 100.0 µM,92% (active)
same,growth inhibition,[15]; [17],94% (active)
same,growth inhibition,[15]; [18],99% (active)
same,growth inhibition,[15]; at 50.0 µM,47.8%
same,growth inhibition,[16]; at 1.2 µM,-3%
same,growth inhibition,[16]; at 3.7 µM,6%
same,growth inhibition,[16]; at 11.0 µM,41%
same,growth inhibition,[16]; at 33.0 µM,71% (active)
same,growth inhibition,[16]; at 100.0 µM,89% (active)
